# Assay results published in the supplement of paper PMC7411054.
# Where a name gives a salt, the structure may show the parent alone.
# Key:
# Details in all cases: treatment time: 24 h
# [1] = system: A549-ACTB-RAB5A; assay: lowest phenotypically active concentration; higher = less potent
# How it was run: (§1)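 Fifteen reporter lines derived from A549, HepG2 and WPMY1 cells by gene editing, carrying BFP for segmentation plus GFP and RFP/FusionRed markers, were exposed to 0.3, 1, 3 or 9 µM for 24 h in four wells each and imaged live. Live-cell features from each well were normalised to solvent control wells. A well set counted as deviating when ≥3 of 4 wells lay beyond the 95th percentile of control Euclidean distances, and as reproducible when the median replicate Pearson correlation exceeded the 95th percentile of non-replicates. Phenotypic activity was assigned only when both criteria were met.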
# [2] = system: A549-CANX-COX4; assay: as above
# How it was run: as §1
# [3] = system: A549-GM130-SQSTM1; assay: as above
# How it was run: as §1
# [4] = system: A549-TP53BP1-CLTA; assay: as above
# How it was run: as §1
# [5] = system: A549-TUBA1B-RELA; assay: as above
# How it was run: as §1
# [6] = system: A549-ACTB-RAB5A; assay: phenotypically active (imaging signature differs from DMSO and reproducible) at any of 0.3-9 uM (binary (1 = active, 0 = inactive)); higher = active
# How it was run: as §1
# [7] = system: A549-CANX-COX4; assay: as above
# How it was run: as §1
# [8] = system: A549-GM130-SQSTM1; assay: as above
# How it was run: as §1
# [9] = system: A549-TP53BP1-CLTA; assay: as above
# How it was run: as §1
# [10] = system: A549-TUBA1B-RELA; assay: as above
# How it was run: as §1
# [11] = system: HepG2-ACTB-RAB5A; assay: as above
# How it was run: as §1
# [12] = system: HepG2-CANX-COX4; assay: as above
# How it was run: as §1
# [13] = system: HepG2-GM130-SQSTM1; assay: as above
# How it was run: as §1
# [14] = system: HepG2-TP53BP1-CLTA; assay: as above
# How it was run: as §1
# [15] = system: HepG2-TUBA1B-RELA; assay: as above
# How it was run: as §1
# [16] = system: WPMY1-ACTB-RAB5A; assay: as above
# How it was run: as §1
# [17] = system: WPMY1-CANX-COX4; assay: as above
# How it was run: as §1
# [18] = system: WPMY1-GM130-SQSTM1; assay: as above
# How it was run: as §1
# [19] = system: WPMY1-TP53BP1-CLTA; assay: as above
# How it was run: as §1
# [20] = system: WPMY1-TUBA1B-RELA; assay: as above
# How it was run: as §1
SMILES,lowest phenotypically active concentration [1],lowest phenotypically active concentration [2],lowest phenotypically active concentration [3],lowest phenotypically active concentration [4],lowest phenotypically active concentration [5],phenotypically active [6],phenotypically active [7],phenotypically active [8],phenotypically active [9],phenotypically active [10],phenotypically active [11],phenotypically active [12],phenotypically active [13],phenotypically active [14],phenotypically active [15],phenotypically active [16],phenotypically active [17],phenotypically active [18],phenotypically active [19],phenotypically active [20]
CO[C@@H]1[C@H](N(C)C(=O)c2ccccc2)C[C@H]2O[C@]1(C)n1c3ccccc3c3c4c(c5c6ccccc6n2c5c31)C(=O)NC4,≤ 0.3 µM,≤ 0.3 µM,≤ 0.3 µM,≤ 0.3 µM,≤ 0.3 µM,1 (active),1 (active),1 (active),1 (active),1 (active),1 (active),1 (active),1 (active),1 (active),1 (active),1 (active),1 (active),1 (active),1 (active),1 (active)
Cc1n[nH]c2ccc(-c3cncc(OC[C@@H](N)Cc4ccccc4)c3)cc12,≤ 0.3 µM,≤ 0.3 µM,≤ 0.3 µM,≤ 0.3 µM,≤ 0.3 µM,1 (active),1 (active),1 (active),1 (active),1 (active),1 (active),1 (active),1 (active),1 (active),1 (active),1 (active),1 (active),1 (active),1 (active),1 (active)
Fc1ccccc1CNCc1ccc(-c2ccnc3[nH]ccc23)cc1 [OXA 06 dihydrochloride],≤ 0.3 µM,1 µM,3 µM,1 µM,1 µM,1 (active),1 (active),1 (active),1 (active),1 (active),1 (active),1 (active),1 (active),1 (active),1 (active),1 (active),1 (active),1 (active),1 (active),1 (active)
COc1cc(N2CCC(N3CCN(C)CC3)CC2)ccc1Nc1ncnc(Nc2ccccc2S(=O)(=O)C(C)C)n1,3 µM,9 µM,3 µM,9 µM,9 µM,1 (active),1 (active),1 (active),1 (active),1 (active),1 (active),1 (active),1 (active),1 (active),1 (active),1 (active),1 (active),1 (active),1 (active),1 (active)
Cc1noc(C)c1-c1cc(O)cc(C(O)c2ccccc2)c1 (stereo not given),1 µM,9 µM,3 µM,3 µM,3 µM,1 (active),1 (active),1 (active),1 (active),1 (active),1 (active),1 (active),1 (active),1 (active),1 (active),1 (active),1 (active),1 (active),1 (active),1 (active)
CCc1cccc(CC)c1NC(=O)N1Cc2[nH]nc(NC(=O)c3ccc(N4CCN(C)CC4)cc3)c2C1,≤ 0.3 µM,3 µM,1 µM,3 µM,1 µM,1 (active),1 (active),1 (active),1 (active),1 (active),1 (active),1 (active),1 (active),1 (active),1 (active),1 (active),1 (active),1 (active),1 (active),1 (active)
Clc1ccc(C2(c3ccc(-c4cn[nH]c4)cc3)CCNCC2)cc1,≤ 0.3 µM,≤ 0.3 µM,≤ 0.3 µM,≤ 0.3 µM,≤ 0.3 µM,1 (active),1 (active),1 (active),1 (active),1 (active),1 (active),1 (active),1 (active),1 (active),1 (active),1 (active),1 (active),1 (active),1 (active),1 (active)
COc1c(Nc2cc(C)[nH]n2)nc(Sc2ccc(S(=O)(=O)Cc3cccc([N+](=O)[O-])c3F)cc2F)nc1N1CCOCC1 [Centrinone],3 µM,3 µM,1 µM,3 µM,3 µM,1 (active),1 (active),1 (active),1 (active),1 (active),1 (active),1 (active),1 (active),1 (active),1 (active),1 (active),1 (active),1 (active),1 (active),1 (active)
CC[C@]1(O)C[C@@H]2CN(CCc3c([nH]c4ccccc34)[C@@](C(=O)OC)(c3cc4c(cc3OC)N(C=O)[C@H]3[C@@](O)(C(=O)OC)[C@H](OC(C)=O)[C@]5(CC)C=CCN6CC[C@]43[C@@H]65)C2)C1 [vincristine],≤ 0.3 µM,≤ 0.3 µM,≤ 0.3 µM,≤ 0.3 µM,≤ 0.3 µM,1 (active),1 (active),1 (active),1 (active),1 (active),1 (active),1 (active),1 (active),1 (active),1 (active),1 (active),1 (active),1 (active),1 (active),1 (active)
Nc1ccc(-c2cccc3c(=O)cc(N4CCOCC4)oc23)cc1,3 µM,9 µM,9 µM,9 µM,9 µM,1 (active),1 (active),1 (active),1 (active),1 (active),1 (active),1 (active),1 (active),1 (active),1 (active),1 (active),1 (active),1 (active),1 (active),1 (active)
Cc1cc(Nc2cc(N3CCN(C)CC3)nc(Sc3ccc(NC(=O)C4CC4)cc3)n2)[nH]n1,≤ 0.3 µM,≤ 0.3 µM,≤ 0.3 µM,≤ 0.3 µM,≤ 0.3 µM,1 (active),1 (active),1 (active),1 (active),1 (active),1 (active),1 (active),1 (active),1 (active),1 (active),1 (active),1 (active),1 (active),1 (active),1 (active)
CCC(=O)N1CCN(c2ccc(-n3c(=O)ccc4cnc5ccc(-c6cnc7ccccc7c6)cc5c43)cc2C(F)(F)F)CC1 [Torin 1],≤ 0.3 µM,≤ 0.3 µM,≤ 0.3 µM,≤ 0.3 µM,≤ 0.3 µM,1 (active),1 (active),1 (active),1 (active),1 (active),1 (active),1 (active),1 (active),1 (active),1 (active),1 (active),1 (active),1 (active),1 (active),1 (active)
Cc1cc(Nc2nc(N[C@@H](C)c3ncc(F)cn3)ncc2Cl)n[nH]1,3 µM,3 µM,3 µM,3 µM,1 µM,1 (active),1 (active),1 (active),1 (active),1 (active),1 (active),1 (active),1 (active),1 (active),1 (active),1 (active),1 (active),1 (active),1 (active),1 (active)
COc1ccccc1S(=O)(=O)Nc1ccc2c(c1)CN(C)C(=O)N2,1 µM,3 µM,3 µM,3 µM,3 µM,1 (active),1 (active),1 (active),1 (active),1 (active),1 (active),1 (active),1 (active),1 (active),1 (active),1 (active),1 (active),1 (active),1 (active),1 (active)
Cc1cn(CCN2CCN(c3ccccc3-c3cc(C#N)cc(C(=O)NCCCN4CCCC4)c3)CC2)c2ccccc12,1 µM,3 µM,1 µM,3 µM,1 µM,1 (active),1 (active),1 (active),1 (active),1 (active),1 (active),1 (active),1 (active),1 (active),1 (active),1 (active),1 (active),1 (active),1 (active),1 (active)
Cc1ncc(-c2ccnc(Nc3ccc(S(C)(=O)=O)cc3)n2)n1C(C)C,≤ 0.3 µM,≤ 0.3 µM,≤ 0.3 µM,≤ 0.3 µM,≤ 0.3 µM,1 (active),1 (active),1 (active),1 (active),1 (active),1 (active),1 (active),1 (active),1 (active),1 (active),1 (active),1 (active),1 (active),1 (active),1 (active)
Cc1ccc(NC(=O)c2ccc(CN3CCN(C)CC3)cc2)cc1Nc1nc(-c2cccnc2)cs1 [masitinib],3 µM,9 µM,3 µM,9 µM,3 µM,1 (active),1 (active),1 (active),1 (active),1 (active),1 (active),1 (active),1 (active),1 (active),1 (active),1 (active),1 (active),1 (active),1 (active),1 (active)
O=C(NCc1cccc(O)c1)Nc1nc(-c2ccncc2)cs1 [RKI 1447 dihydrochloride],≤ 0.3 µM,≤ 0.3 µM,≤ 0.3 µM,≤ 0.3 µM,≤ 0.3 µM,1 (active),1 (active),1 (active),1 (active),1 (active),1 (active),1 (active),1 (active),1 (active),1 (active),1 (active),1 (active),1 (active),1 (active),1 (active)
S=C(S)N1CCCC1 [Pyrrolidinedithiocarbamate ammonium],3 µM,3 µM,3 µM,9 µM,3 µM,1 (active),1 (active),1 (active),1 (active),1 (active),1 (active),1 (active),1 (active),1 (active),1 (active),0 (inactive),0 (inactive),1 (active),0 (inactive),0 (inactive)
CCCCCCCCCCNCCSSCc1ccc(Cl)cc1,9 µM,9 µM,3 µM,9 µM,3 µM,1 (active),1 (active),1 (active),1 (active),1 (active),1 (active),1 (active),1 (active),1 (active),1 (active),0 (inactive),1 (active),1 (active),1 (active),0 (inactive)
